The values that follow come from PubChem BioAssay.

Structures are written as SMILES. The source made the active and inactive calls.

Assay [1] can be described thus: optical density shifts of acrAB sulA E. coli – strain DRC41, OD650, 48 h, E. coli filamentation inducer project, primary screen (AID 1152).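 Note: E. coli MC1000 strain DRC41 lacking acrAB efflux pump and sulA.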 The note with it: higher = more signal, called active from +8 up or from −8 down.
Assay [2] in a line: probe aLefty1 binding on compound microarray – biochemical, small-molecule microarray, 635/667 nm fluorescence, primary screen (AID 1153).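 Note: score merges spot fluorescence with signal-to-noise ratio from the scanned slide images.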 The note with it: higher = more signal.
Assay [3] is described as follows: plasmodial surface anion channel blockers, osmotic lysis – cell-based, P. falciparum Indochina, OD700, 1 h, primary screen (AID 1154). The note with it: P. falciparum Indochina infected RBC osmotic lysis, higher = more signal, called active from +8 up or from −8 down.
Assay [4] in a line: plasmodial surface anion channel blockers, osmotic lysis – cell-based, P. falciparum Indochina, OD700, 2 h, primary screen (AID 1155).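 Note: lysis reports solute entry through the parasite surface anion channel PSAC.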 The note with it: P. falciparum Indochina infected erythrocytes, higher = more signal, called active from +8 up or from −8 down.
A short description of assay [5]: changes in parasitized red cell lysis, either direction – P. falciparum Indochina, OD700, 3 h, PSAC antagonist project, primary screen (AID 1156). The note with it: P. falciparum-infected erythrocytes, osmotic lysis, higher = more signal, called active from +8 up or from −8 down.
Assay [6] can be described thus: plasmodial surface anion channel blockers, osmotic lysis – cell-based, P. falciparum Indochina, OD700, 18 h, primary screen (AID 1157). The note with it: P. falciparum Indochina infected erythrocytes, osmotic lysis OD700, 18 h; higher = more signal, called active from +8 up or from −8 down.
Assay [7] in a line: S6 kinase pathway phospho-S6 level changes – cell-based, A549, cytoblot, luminescence, serum-stimulated, primary screen (AID 1158).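 Note: serum-stimulated A549 lung adenocarcinoma cells; signal is phosphorylated S6 detected by cytoblot immunostaining with HRP secondary.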 The note with it: 5 h, higher = more signal.
Assay [8] deals with NADPH oxidase 2 (Homo sapiens) (UniProt P04839). Kind of assay: compounds shifting NOX2 Amplex Red fluorescence – cell-based, HEK293-NOX2, PMA-stimulated, NOX inhibitor project, primary screen (AID 1159). Note: test concentration not given here. The note with it: 45 min, higher = more signal, called active from +8 up or from −8 down.
In assay [9] the target is NADPH oxidase 4 (Homo sapiens) (UniProt Q9NPH5). Kind of assay: compounds shifting NOX4 Amplex Red fluorescence – cell-based, HEK293-NOX4, tetracycline-induced, NOX inhibitor project, primary screen (AID 1160). The note with it: HEK293-NOX4, Amplex Red H2O2 fluorescence, 45 min; higher = more signal, called active from +8 up or from −8 down.
Assay [10] addresses NADPH oxidase 5 (Homo sapiens) (UniProt Q96PH1). Kind of assay: compounds shifting NOX5 Amplex Red fluorescence – cell-based, HEK293-NOX5, NOX inhibitor project, primary screen (AID 1161). The note with it: HEK293-NOX5, ionomycin, 45 min, higher = more signal.

Chain of NADPH oxidase 2 (Homo sapiens) (P04839 whole entry, looked up): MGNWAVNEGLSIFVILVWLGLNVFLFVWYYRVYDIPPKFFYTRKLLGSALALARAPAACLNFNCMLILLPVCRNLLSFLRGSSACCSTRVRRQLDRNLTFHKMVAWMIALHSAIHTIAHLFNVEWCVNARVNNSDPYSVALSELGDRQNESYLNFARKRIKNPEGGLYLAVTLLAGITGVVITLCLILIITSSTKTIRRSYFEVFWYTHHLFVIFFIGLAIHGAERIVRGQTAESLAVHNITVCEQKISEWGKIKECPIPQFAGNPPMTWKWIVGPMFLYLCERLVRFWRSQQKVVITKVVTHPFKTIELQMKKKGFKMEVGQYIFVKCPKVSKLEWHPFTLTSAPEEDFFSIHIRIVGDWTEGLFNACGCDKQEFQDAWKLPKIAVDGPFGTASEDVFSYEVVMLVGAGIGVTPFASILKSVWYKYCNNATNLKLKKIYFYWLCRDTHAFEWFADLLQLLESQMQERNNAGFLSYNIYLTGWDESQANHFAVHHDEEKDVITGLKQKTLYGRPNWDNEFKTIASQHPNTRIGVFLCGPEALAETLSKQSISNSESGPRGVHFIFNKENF
Chain of NADPH oxidase 4 (Homo sapiens) (Q9NPH5 whole entry, looked up): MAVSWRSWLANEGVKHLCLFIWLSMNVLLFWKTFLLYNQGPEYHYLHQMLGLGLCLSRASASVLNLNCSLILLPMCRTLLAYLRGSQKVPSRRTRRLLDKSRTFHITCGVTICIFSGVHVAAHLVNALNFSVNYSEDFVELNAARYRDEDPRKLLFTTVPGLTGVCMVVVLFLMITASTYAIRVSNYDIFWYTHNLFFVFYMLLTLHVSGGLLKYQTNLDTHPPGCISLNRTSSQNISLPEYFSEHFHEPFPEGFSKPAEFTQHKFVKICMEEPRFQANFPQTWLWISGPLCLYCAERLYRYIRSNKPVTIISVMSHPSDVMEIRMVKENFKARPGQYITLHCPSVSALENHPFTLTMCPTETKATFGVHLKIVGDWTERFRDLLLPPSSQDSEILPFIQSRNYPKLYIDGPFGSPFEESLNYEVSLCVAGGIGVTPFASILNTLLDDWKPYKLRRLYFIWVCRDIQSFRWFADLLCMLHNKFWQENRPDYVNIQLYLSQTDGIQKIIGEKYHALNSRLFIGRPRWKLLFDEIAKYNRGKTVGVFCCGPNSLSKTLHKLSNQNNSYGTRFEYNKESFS
Chain of NADPH oxidase 5 (Homo sapiens) (Q96PH1 whole entry, looked up): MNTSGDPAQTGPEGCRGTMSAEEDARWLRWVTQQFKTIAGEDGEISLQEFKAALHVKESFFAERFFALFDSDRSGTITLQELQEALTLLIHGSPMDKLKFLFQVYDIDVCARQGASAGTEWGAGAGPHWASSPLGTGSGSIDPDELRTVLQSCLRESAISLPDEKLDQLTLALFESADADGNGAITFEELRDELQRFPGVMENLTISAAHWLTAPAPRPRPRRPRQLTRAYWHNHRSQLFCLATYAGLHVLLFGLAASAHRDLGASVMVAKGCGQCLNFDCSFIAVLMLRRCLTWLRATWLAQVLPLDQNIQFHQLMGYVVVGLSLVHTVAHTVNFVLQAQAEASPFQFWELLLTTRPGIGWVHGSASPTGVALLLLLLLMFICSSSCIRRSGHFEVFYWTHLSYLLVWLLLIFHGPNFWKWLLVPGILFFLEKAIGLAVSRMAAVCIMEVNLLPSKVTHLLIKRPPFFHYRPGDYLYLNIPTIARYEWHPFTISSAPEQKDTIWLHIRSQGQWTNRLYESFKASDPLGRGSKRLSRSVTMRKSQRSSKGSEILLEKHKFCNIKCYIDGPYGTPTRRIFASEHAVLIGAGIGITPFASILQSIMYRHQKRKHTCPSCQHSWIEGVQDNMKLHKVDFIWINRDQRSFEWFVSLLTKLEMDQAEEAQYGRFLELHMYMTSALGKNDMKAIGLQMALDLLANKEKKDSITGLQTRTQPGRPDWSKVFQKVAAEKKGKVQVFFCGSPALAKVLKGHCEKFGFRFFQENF

Regarding `CCOC(=O)C=Cc1cc([N+](=O)[O-])ccc1O`, the z-score was -1.72 (inactive) in assay [1]; 26 (active) in assay [3]; 11.8 (active) in [4]; 2.13 (inactive) in assay [5]; -0.816 (inactive) in [6]; 2.41 in assay [7]. Besides, the z-score in assay [8] is -4.11 (inactive); in assay [9], -2.98 (inactive); in assay [10] it was -3.76. This compound also returned a composite z-score in assay [2] of -0.104.
For the compound `CC(C)C[C@@H]1NC(=O)[C@@H]2C[C@H](C(=O)NCCCCCN)[C@H](c3cccc(OCCO)c3)N2C1=O`, the z-score is 1.28 (inactive) in assay [1]; 3.07 (inactive) in [3]; -0.74 (inactive) in assay [4]; 1.1 (inactive) in [5]; -2 (inactive) in [6]; 0.836 in assay [7]. Also, the z-score was 1.22 (inactive) in assay [8], 0.74 (inactive) in [9] and 1.43 in assay [10]. For the same compound, in assay [2], the composite z-score is 0.427.
As to `CCCN1C(=O)[C@]2(CCS(=O)(=O)c3ccccc3)N=C(c3ccc(OCCCO)cc3)O[C@@H]2c2ccccc21`, the z-score is 1.51 (inactive) in assay [1]; 29.3 (active) in assay [3]; 21.2 (active) in assay [4]; 1.31 (inactive) in [5]; 0.471 (inactive) in assay [6]; 1.42 in [7]. For the same compound, the z-score in [8] was -1.5 (inactive); in assay [9], -0.284 (inactive); in assay [10], -1.17. Moreover, the composite z-score in assay [2] stood at 0.497.
Take `CN1C(=O)C2C=CC(C(O)c3ccccc3)N(Nc3ccccc3)C2C1=O` (stereo not given): the z-score in [1] is -1.78 (inactive); in [3], 0.0961 (inactive); in assay [4], 1.31 (inactive); in [5] it was 0.595 (inactive); in [6] it was 0.974 (inactive); in assay [7], -1.1. For the same compound, the z-score was -1.67 (inactive) in assay [8], -3.82 (inactive) in [9] and -3.23 in assay [10]. The compound also showed a composite z-score in [2] of 0.242.
As for `COc1cc2c(cc1OC)CN(C(=O)[C@@H]1[C@H]3C(=O)O[C@H](c4ccccc4)[C@H](c4ccccc4)N3[C@H](c3ccc(O)cc3)[C@@]13C(=O)Nc1ccc(C#CC4(O)CCCCCC4)cc13)CC2`, the z-score in assay [1] is 0.384 (inactive); in assay [3] it was 0.794 (inactive); in assay [4], 0.657 (inactive); in [5], 0.87 (inactive); in assay [6] it was 0.442 (inactive); in assay [7], 0.137. Further, the values for the z-score in assay [8], in assay [9] and in assay [10] were 1.65 (inactive), 0.744 (inactive) and 0.479, respectively. The same compound registered a composite z-score in assay [2] of -0.771.
Regarding `COC(=O)C=C(CC(O)c1cccc(Cl)c1)OC` (stereo not given), the z-score in assay [1] was 0.502 (inactive); in assay [3] it was 19.4 (active); in assay [4], 2.27 (inactive); in assay [5], -0.188 (inactive); in [6], -0.936 (inactive); in [7], 0.794. The z-score was 0.0865 (inactive) in assay [8], -0.0239 (inactive) in assay [9] and 0.219 in assay [10]. The same compound had a composite z-score in assay [2] of 1.6.
As for `COC(=O)C(CC#Cc1ccc2c(c1)[C@]1(C(=O)N2)[C@H](C(=O)O)[C@H]2C(=O)O[C@H](c3ccccc3)[C@H](c3ccccc3)N2[C@@H]1c1ccc(O)cc1)C(=O)OC`, the z-score in assay [1] was -0.818 (inactive); in [3], 1.83 (inactive); in [4], -0.038 (inactive); in assay [5], -0.15 (inactive); in assay [6], -0.0548 (inactive); in assay [7] it was 0.148. Also, the results for the z-score in assay [8], in assay [9] and in assay [10] were 0.699 (inactive), -0.0438 (inactive) and 0.921, respectively. In addition, the composite z-score in assay [2] came out at 0.145.
Consider `CCOC(=O)C1=CCC(c2ccccc2)N(S(=O)(=O)CC[Si](C)(C)C)C1` (stereo not given), for which the z-score is -0.348 (inactive) in assay [1]; 2.49 (inactive) in assay [3]; 0.767 (inactive) in [4]; -0.0704 (inactive) in assay [5]; 0.561 (inactive) in [6]; -0.215 in assay [7]. The z-score in [8] is 0.183 (inactive); in assay [9], 0.976 (inactive); in [10], -0.179. Moreover, the composite z-score in [2] was -0.147.
Take `[N-]=[N+]=Nc1ccccc1C[C@@]1(C(=O)NCCN2CCOCC2)N=C(c2ccc(OCCCO)cc2)O[C@@H]1c1ccccc1`: the z-score is 1.06 (inactive) in assay [1]; 28.8 (active) in [3]; 24.3 (active) in assay [4]; 2.41 (inactive) in [5]; 5.39 (inactive) in assay [6]; 0.368 in [7]. The values for the z-score in assay [8], in assay [9] and in assay [10] were -0.57 (inactive), 1.25 (inactive) and 0.589, respectively. In assay [2], this compound displayed a composite z-score of 0.234.
For the compound `CC1(C)[C@@H]2CC(C(O)C3C=CC4C(=O)N(c5ccccc5)C(=O)C4N3Nc3ccccc3)=C[C@H]1C2` (stereo not given in full), the z-score in assay [1] is -1.16 (inactive); in assay [3] it was 4.78 (inactive); in assay [4] it was 0.741 (inactive); in assay [5], -0.343 (inactive); in assay [6], 1.29 (inactive); in [7], -1.04. In addition, the z-score in assay [8] was -1.47 (inactive); in assay [9] it was -2.94 (inactive); in assay [10], -3.08. Besides, the composite z-score in [2] is -0.012.
For `COC(=O)[C@@]1(Cc2ccccc2)[C@H]2c3cc(C(=O)N4CCCC4)n(Cc4cccc5ccccc45)c3C[C@H]2CN1C(=O)c1ccccc1`, the z-score is -1.22 (inactive) in [1]; 6.74 (inactive) in assay [3]; 1.43 (inactive) in [4]; 1.27 (inactive) in [5]; 1.3 (inactive) in assay [6]; -0.503 in assay [7]. In addition, the z-score is 0.586 (inactive) in [8], -0.237 (inactive) in assay [9] and 1.05 in assay [10]. Further, the composite z-score in [2] amounted to 1.71.
Turning to `CCOC(=O)[C@H]1C/C=C/C[C@H](C(=O)OCC)C(=O)O[C@H]2[C@@H](OC)O[C@H](CO)[C@@H](OC(=O)Nc3cccc(F)c3)[C@@H]2OC1=O`, the z-score in [1] was 0.0021 (inactive); in assay [3] it was 4.53 (inactive); in [4], 1.81 (inactive); in assay [5], -2.04 (inactive); in assay [6] it was 1.61 (inactive); in assay [7], -0.0707. Besides, the z-score in assay [8] was -2.12 (inactive); in [9], -0.389 (inactive); in assay [10], -1.22. In [2], this compound had a composite z-score of 1.53.
Take `CCOC(=O)[C@H]1CC=C2CC1C(=O)N1CCC[C@@H]1[C@@H]2O[Si](C)(C)C(C)(C)C` (stereo not given in full): the z-score is -0.94 (inactive) in assay [1]; 2.09 (inactive) in assay [3]; 0.493 (inactive) in assay [4]; -0.42 (inactive) in [5]; 0.378 (inactive) in [6]; -0.409 in assay [7]. In addition, the results for the z-score in assay [8], in assay [9] and in assay [10] were 0.461 (inactive), -0.625 (inactive) and -3.9, respectively. The compound also came in with a composite z-score in [2] of -0.471.
